Drawing on PubChem BioAssay (NCI), this text covers growth inhibition for 9 compounds.

The nature of experiment [1]: NCI Yeast Anticancer Drug Screen. Data for the rad50 strain (AID 155).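 Further: 0% = growth of vehicle-only cultures of the same strain.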 To be noted: S. cerevisiae rad50 strain growth inhibition, active compounds read high. In outline:
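Growth of the mutant yeast was measured after compound exposure and referenced to vehicle-treated cultures.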

A short description of experiment [2]: NCI Yeast Anticancer Drug Screen. Data for the mec2-1 strain (AID 157). To be noted: S. cerevisiae mec2-1 strain, active compounds read high. The gist of the method: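 mec2-1 yeast strain, carrying an alteration in DNA damage repair or cell cycle control, was exposed to compounds; growth inhibition was measured relative to vehicle-treated controls.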
A short description of experiment [3]: NCI Yeast Anticancer Drug Screen. Data for the sgs1 mgt1 strain (AID 161).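 Further: 0% = growth of cultures given vehicle only.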 To be noted: S. cerevisiae sgs1 mgt1 strain, active compounds read high. The gist of the method: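 Yeast cells carrying a defined DNA-repair defect were exposed to test compounds. Growth inhibition was measured relative to vehicle-treated controls.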
The nature of experiment [4]: NCI Yeast Anticancer Drug Screen. Data for the cln2 rad14 strain (AID 165).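 Further: 0% = growth equal to vehicle treated cultures.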 To be noted: S. cerevisiae cln2 rad14 strain, active compounds read high. In outline: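 Yeast carrying cln2 and rad14 alterations (cell cycle control and DNA damage repair) were exposed to compounds. Growth inhibition was measured against vehicle-treated controls.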
Experiment [5] in a line: NCI Yeast Anticancer Drug Screen. Data for the bub3 strain (AID 167). The settings on record: S. cerevisiae bub3 mutant strain, active compounds read high. The gist of the method:
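Whole-cell yeast assay. The mutant strain was incubated with compounds, and growth inhibition was determined by comparison with vehicle-treated cells.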

Experiment [6] can be described thus: NCI Yeast Anticancer Drug Screen. Data for the mlh1 rad18 strain (AID 175). To be noted: S. cerevisiae mlh1 rad18 strain growth inhibition, active compounds read high. The gist of the method: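 Growth inhibition of the yeast strain was measured after compound exposure and expressed relative to vehicle-treated controls. The strain carries defined defects in DNA damage repair.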

The mark [7] stands for this setting: at 5.0 µM (retest, dose inferred, filed as 0.5).
[8] abbreviates: at 50.0 µM (retest, dose inferred, filed as 5.0).

SMILES strings stand for the structures. This is part of a sample that, as a whole, favours compounds with a hit. Of some 79,000 tested, about 15% had one in any assay. Unmarked numbers belong to inactive results. The source made the active and inactive calls. No stated cut-off is given here; in the data, active means growth inhibition above about 70%; inactive means the rest.

For the compound `O=C1CCC(=O)c2c1c(O)c1ccncc1c2O`, the growth inhibition in experiment [1] (setting [7]) is 18%; in experiment [1] (setting [8]) it was 99% (active); in experiment [1] (at 50.0 µM), 98.1% (active); in experiment [2] (setting [7]), 26%; in experiment [2] (setting [8]), 99% (active); in experiment [2] (at 50.0 µM) it was 99.3% (active). Besides, the growth inhibition was 31% in experiment [3] (setting [7]); 99% (active) in experiment [3] (setting [8]); 99.2% (active) in experiment [3] (at 50.0 µM); 11% in experiment [4] (setting [7]); 99% (active) in experiment [4] (setting [8]); 98.5% (active) in experiment [4] (at 50.0 µM). Moreover, the growth inhibition in experiment [5] (setting [7]) was 16%; in experiment [5] (setting [8]), 99% (active); in experiment [5] (at 50.0 µM), 99.2% (active); in experiment [6] (setting [7]) it was 41%; in experiment [6] (setting [8]) it was 99% (active); in experiment [6] (at 50.0 µM), 99% (active).

For the compound `O=[N+]([O-])c1ccc(N=Nc2ccc(O)cc2O)cc1`, the growth inhibition was 48% in experiment [1] (setting [7]); 97% (active) in experiment [1] (setting [8]); 98.5% (active) in experiment [1] (at 50.0 µM); 24% in experiment [2] (setting [7]); 98% (active) in experiment [2] (setting [8]); 98.9% (active) in experiment [2] (at 50.0 µM). Besides, the growth inhibition in experiment [3] (setting [7]) is 36%; in experiment [3] (setting [8]), 98% (active); in experiment [3] (at 50.0 µM) it was 98.3% (active); in experiment [4] (setting [7]) it was -1%; in experiment [4] (setting [8]) it was 97% (active); in experiment [4] (at 50.0 µM) it was 90.4% (active). The growth inhibition in experiment [5] (setting [7]) is 45%; in experiment [5] (setting [8]) it was 97% (active); in experiment [5] (at 50.0 µM) it was 98.9% (active); in experiment [6] (setting [7]), 28%; in experiment [6] (setting [8]), 97% (active); in experiment [6] (at 50.0 µM) it was 97.7% (active).

As for `O=C1c2ccccc2NC(=O)C2C1C(c1ccccc1)CC2(O)c1ccccc1` (configuration not stated), the growth inhibition in experiment [1] (setting [7]) is 7%; in experiment [1] (setting [8]) it was 87% (active); in experiment [1] (at 50.0 µM), 62.5%; in experiment [2] (setting [7]), 7%; in experiment [2] (setting [8]), 88% (active); in experiment [2] (at 50.0 µM), 73.8% (active). For the same compound, the growth inhibition was 16% in experiment [3] (setting [7]); 70% (active) in experiment [3] (setting [8]); 72% (active) in experiment [3] (at 50.0 µM); -14% in experiment [4] (setting [7]); 51% in experiment [4] (setting [8]); 68% in experiment [4] (at 50.0 µM). Moreover, the growth inhibition in experiment [5] (setting [7]) is -27%; in experiment [5] (setting [8]) it was 75% (active); in experiment [5] (at 50.0 µM) it was 69.5%; in experiment [6] (setting [7]) it was 21%; in experiment [6] (setting [8]) it was 86% (active); in experiment [6] (at 50.0 µM) it was 32.5%.

For `C[CH2][Ge]([CH2]C)([CH2]C)[O]C(=O)C([O][Ge]([CH2]C)([CH2]C)[CH2]C)c1ccccc1` (configuration not stated), the growth inhibition in experiment [1] (setting [7]) is 15%; in experiment [1] (setting [8]), 15%; in experiment [1] (at 50.0 µM), 91.2% (active); in experiment [2] (setting [7]), 6%; in experiment [2] (setting [8]), 6%; in experiment [2] (at 50.0 µM) it was 93% (active). Moreover, the growth inhibition was 13% in experiment [3] (setting [7]); 13% in experiment [3] (setting [8]); 91.3% (active) in experiment [3] (at 50.0 µM); 15% in experiment [4] (setting [7]); 15% in experiment [4] (setting [8]); 89.5% (active) in experiment [4] (at 50.0 µM). Also, the growth inhibition is 5% in experiment [5] (setting [7]); 5% in experiment [5] (setting [8]); 90.6% (active) in experiment [5] (at 50.0 µM); 23% in experiment [6] (setting [7]); 23% in experiment [6] (setting [8]); 89.5% (active) in experiment [6] (at 50.0 µM).

Take `CCCCSc1n[nH]c(=O)nc1SC`: the growth inhibition in experiment [1] (setting [7]) is -142%; in experiment [1] (setting [8]), 88% (active); in experiment [1] (at 50.0 µM) it was 47.1%; in experiment [2] (setting [7]), -63%; in experiment [2] (setting [8]) it was 79% (active); in experiment [2] (at 50.0 µM), 48.6%. In addition, the growth inhibition in experiment [3] (setting [7]) is -57%; in experiment [3] (setting [8]), 83% (active); in experiment [3] (at 50.0 µM), 46.5%; in experiment [4] (setting [7]), -56%; in experiment [4] (setting [8]), 90% (active); in experiment [4] (at 50.0 µM), 73.8% (active). For the same compound, the growth inhibition in experiment [5] (setting [7]) is -64%; in experiment [5] (setting [8]), 87% (active); in experiment [5] (at 50.0 µM) it was 52.4%; in experiment [6] (setting [7]) it was -114%; in experiment [6] (setting [8]), 94% (active); in experiment [6] (at 50.0 µM) it was 50.9%.

Take `NC(CCC(=O)NC(CS(=O)(=O)O)C(=O)O)C(=O)O` (configuration not stated): the growth inhibition in experiment [1] (setting [7]) was 1%; in experiment [1] (setting [8]), 6%; in experiment [1] (at 50.0 µM), 13.2%; in experiment [2] (setting [7]), 3%; in experiment [2] (setting [8]), 2%; in experiment [2] (at 50.0 µM), 12.8%. For the same compound, the growth inhibition is 3% in experiment [3] (setting [7]); 5% in experiment [3] (setting [8]); 79.7% (active) in experiment [3] (at 50.0 µM); 3% in experiment [4] (setting [7]); 4% in experiment [4] (setting [8]); 93.5% (active) in experiment [4] (at 50.0 µM). Besides, the growth inhibition was -3% in experiment [5] (setting [7]); -6% in experiment [5] (setting [8]); 13.4% in experiment [5] (at 50.0 µM); -3% in experiment [6] (setting [7]); -2% in experiment [6] (setting [8]); 85.9% (active) in experiment [6] (at 50.0 µM).

With `O=[N+]([O-])c1cc(CN(CCO)CCO)c(O)c2ncccc12`, the growth inhibition was 99% (active) in experiment [1] (setting [7]); 99% (active) in experiment [1] (setting [8]); 99.1% (active) in experiment [1] (at 50.0 µM); 98% (active) in experiment [2] (setting [7]); 100% (active) in experiment [2] (setting [8]); 94% (active) in experiment [2] (at 50.0 µM). The growth inhibition in experiment [3] (setting [7]) was 96% (active); in experiment [3] (setting [8]), 100% (active); in experiment [3] (at 50.0 µM) it was 99% (active); in experiment [4] (setting [7]), 97% (active); in experiment [4] (setting [8]), 99% (active); in experiment [4] (at 50.0 µM), 91.3% (active). In addition, the growth inhibition was 95% (active) in experiment [5] (setting [7]); 99% (active) in experiment [5] (setting [8]); 95.7% (active) in experiment [5] (at 50.0 µM); 96% (active) in experiment [6] (setting [7]); 99% (active) in experiment [6] (setting [8]); 97.2% (active) in experiment [6] (at 50.0 µM).

For `Cc1cc2c(cc1Cl)Sc1nnc(C)n1S2(=O)=O`, the growth inhibition in experiment [1] (setting [7]) is 18%; in experiment [1] (setting [8]), 81% (active); in experiment [1] (at 50.0 µM), 74.8% (active); in experiment [2] (setting [7]) it was 14%; in experiment [2] (setting [8]), 59%; in experiment [2] (at 50.0 µM), 71% (active). Moreover, the growth inhibition is 3% in experiment [3] (setting [7]); 34% in experiment [3] (setting [8]); 62.2% in experiment [3] (at 50.0 µM); 17% in experiment [4] (setting [7]); 34% in experiment [4] (setting [8]); 48.8% in experiment [4] (at 50.0 µM). For the same compound, the growth inhibition in experiment [5] (setting [7]) was -12%; in experiment [5] (setting [8]) it was 85% (active); in experiment [5] (at 50.0 µM), 84.3% (active); in experiment [6] (setting [7]), 9%; in experiment [6] (setting [8]), 75% (active); in experiment [6] (at 50.0 µM), 75.6% (active).

As for `COC(=O)c1cc2c(c(C(=O)OC)c1O)C(=O)C=CC2=O`, the growth inhibition in experiment [1] (setting [7]) was 2%; in experiment [1] (setting [8]), 78% (active); in experiment [1] (at 50.0 µM), 84.5% (active); in experiment [2] (setting [7]) it was 8%; in experiment [2] (setting [8]) it was 95% (active); in experiment [2] (at 50.0 µM) it was 84% (active). Further, the growth inhibition is 5% in experiment [3] (setting [7]); 80% (active) in experiment [3] (setting [8]); 80% (active) in experiment [3] (at 50.0 µM); 10% in experiment [4] (setting [7]); 95% (active) in experiment [4] (setting [8]); 56.3% in experiment [4] (at 50.0 µM). For the same compound, the growth inhibition in experiment [5] (setting [7]) is -2%; in experiment [5] (setting [8]), 90% (active); in experiment [5] (at 50.0 µM), 69.8%; in experiment [6] (setting [7]) it was -28%; in experiment [6] (setting [8]) it was 95% (active); in experiment [6] (at 50.0 µM) it was 70.6% (active).
